Key:
Assay in all cases: PBM binding z-score (relative to random genomic background probes); higher = stronger binding; sequences stand for … in GC…GCGATTGACAGCGTAGAATGAAGG
[1] = test system: FXR:RXRa (NR concentration 270 nM, RXRa partner concentration 90 nM)
In short: (§1)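 Scanned fluorescence from custom Agilent 4×180K protein-binding microarrays was regression-normalized. Binding z-scores use random background probes as reference. Ligand-free nuclear receptor dimers were incubated on the arrays for 1 h and detected with antibodies against each partner (one per run).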

[2] = test system: LXRa:RXRa (NR concentration 270 nM, RXRa partner concentration 90 nM)
In short: as §1

[3] = test system: LXRa homodimer (NR concentration 270 nM)
In short: as §1

[4] = test system: LXRb:RXRa (NR concentration 270 nM, RXRa partner concentration 90 nM)
In short: as §1

[5] = test system: LXRb homodimer (NR concentration 270 nM)
In short: as §1

[6] = test system: PPARa:RXRa (NR concentration 270 nM, RXRa partner concentration 90 nM)
In short: as §1

[7] = test system: PPARg:RXRa (NR concentration 180 nM, RXRa partner concentration 90 nM)
In short: as §1

[8] = test system: PPARg:RXRa 270nM:90nM, anti-RXR (NR concentration 270 nM, RXRa partner concentration 90 nM)
In short: as §1

[9] = test system: PPARg:RXRa 30nM:10nM, anti-RXR (NR concentration 30 nM, RXRa partner concentration 10 nM)
In short: as §1

[10] = test system: PPARg:RXRa 90nM:30nM, anti-RXR (NR concentration 90 nM, RXRa partner concentration 30 nM)
In short: as §1

[11] = test system: PPARg:RXRa DBDmut IVT, anti-RXR (DBD mutation: RXRa K156A/R161A, NR concentration 270 nM, RXRa partner concentration 90 nM)
In short: as §1

[12] = test system: PPARg:RXRa IVT, anti-PPARg (NR concentration 270 nM, RXRa partner concentration 90 nM)
In short: as §1

[13] = test system: PPARg DBDmut:RXRa IVT, anti-PPARg (DBD mutation: PPARg1 K132A/R137A, NR concentration 270 nM, RXRa partner concentration 90 nM)
In short: as §1

[14] = test system: PPARg DBDmut IVT, anti-PPARg (DBD mutation: PPARg1 K132A/R137A, NR concentration 270 nM)
In short: as §1

[15] = test system: PPARg homodimer (NR concentration 180 nM)
In short: as §1

[16] = test system: PXR:RXRa (NR concentration 270 nM, RXRa partner concentration 90 nM)
In short: as §1

[17] = test system: PXR homodimer (NR concentration 270 nM)
In short: as §1

[18] = test system: RARa:RXR (NR concentration 270 nM, RXRa partner concentration 90 nM)
In short: as §1

[19] = test system: RARa homodimer (NR concentration 270 nM)
In short: as §1

[20] = test system: RARb:RXRa (NR concentration 270 nM, RXRa partner concentration 90 nM)
In short: as §1

Row | Sequence | PBM binding z-score [1] | PBM binding z-score [2] | PBM binding z-score [3] | PBM binding z-score [4] | PBM binding z-score [5] | PBM binding z-score [6] | PBM binding z-score [7] | PBM binding z-score [8] | PBM binding z-score [9] | PBM binding z-score [10] | PBM binding z-score [11] | PBM binding z-score [12] | PBM binding z-score [13] | PBM binding z-score [14] | PBM binding z-score [15] | PBM binding z-score [16] | PBM binding z-score [17] | PBM binding z-score [18] | PBM binding z-score [19] | PBM binding z-score [20]
1 | ATCGAAAGGTCGAAGGTGAGGATACCCACCCGAA | 4.08 | 3.68 | 0.155 | 2.73 | 0.724 | 4.69 | 4.61 | 5.07 | 2.25 | 4.11 | 0.202 | 2.45 | 0.792 | 0.619 | 1.6 | 3.14 | 0.0224 | 4.45 | 0.541 | 3.66
2 | AGTCAAAGTGCAGGACGAGGTAACGTAAAGCACG | -0.105 | -0.155 | -0.419 | -0.641 | -0.89 | 0.169 | 1.06 | 1.03 | 0.301 | 0.389 | -0.506 | 0.274 | -0.356 | -0.388 | -0.0962 | -0.156 | -0.256 | 0.784 | -0.657 | 1.15
3 | CGTACTAGGTCATTGACAGGACAGTGAATAGTAA | 4.65 | 3.15 | 0.997 | 2.29 | 0.27 | 4.07 | 6.36 | 5.47 | 3.06 | 4.93 | 7.67 | 7.54 | 3.72 | 3.85 | 3.05 | 1.64 | 0.269 | 2.54 | 0.282 | 3.67
4 | ATCGTAAGGTCGAGGTGAGTATAGAGAAAGGGAA | 2.64 | 1.91 | 0.0142 | 1.68 | 0.624 | 3.02 | 1.53 | 1.72 | 0.505 | 1.27 | -0.153 | 1.72 | 1.12 | 1.14 | 1.07 | 1.68 | 0.189 | 2.17 | 0.395 | 3.22
5 | GCTGCTAGGACAACTGATGGTCAGCTAAAGCTCG | -0.547 | -0.859 | -0.672 | -1.14 | -1.05 | -1.94 | -0.0624 | -0.895 | -0.952 | -1.12 | 0.688 | -0.573 | -1.55 | -1.57 | -1.24 | -1.1 | -1.66 | -1.08 | -1.4 | 0.341
6 | TATACAGGGTCAAAGACCAGAGTACGAATGTCGA | 7.01 | 5.81 | 2.11 | 4.83 | 2.31 | 5.9 | 6.65 | 5.94 | 3.43 | 5.01 | 2.05 | 4.19 | 1.75 | 1.67 | 1.9 | 3.65 | 0.419 | 4.04 | 0.668 | 4.25
7 | CCAGACAGGTGAGAAGGTAACTCAACCTCGATTA | -0.191 | 0.167 | 0.188 | 0.347 | -0.388 | 0.894 | 0.669 | 0.515 | 0.064 | 0.437 | 1.22 | 0.742 | 0.229 | -0.571 | 1.06 | 0.207 | 0.428 | 0.706 | 0.916 | 0.619
8 | TCATATAGGTAAAAGGTGAAAGGCGGTGTGGTAA | 1.86 | 1.88 | 0.349 | 1.9 | 0.306 | 5.25 | 9.05 | 8.31 | 8.92 | 9.94 | 5.24 | 5.21 | 3.35 | 1.06 | 2.76 | 1.69 | 0.582 | 2.48 | 1.28 | 1.79
9 | TCTATTAGTTGATTAGGGAAACCGAAACAGCGGA | 0.843 | 0.826 | 0.343 | 0.602 | 0.852 | 0.623 | -0.0137 | 2.16 | 3.69 | 3.2 | 2.16 | 0.295 | 0.834 | 0.978 | 1.03 | 0.624 | 1.07 | 0.778 | 1.68 | 0.394
10 | CTCGAAACGTCGTGCTCAGGTGAGTATACCAAAC | -0.453 | -0.656 | -0.383 | -0.688 | -0.52 | -0.553 | -0.362 | -0.781 | -0.655 | -0.34 | -0.582 | -0.171 | -0.256 | 0.311 | -0.393 | -0.468 | -0.608 | -0.466 | -0.557 | -0.265
11 | GCTATTAGTTGAAATGGCAACCGAATGATTCTCG | -0.365 | -0.424 | -0.152 | -0.394 | -0.166 | -0.14 | 0.344 | 0.398 | 0.213 | 0.114 | 0.598 | -0.104 | 0.641 | 0.526 | 0.501 | -0.119 | 0.359 | -0.166 | 0.404 | -0.346
12 | AATACAGGGTCAATAGGCCAGAGTAGGTACGAAT | 6.54 | 5.03 | 0.816 | 3.72 | 0.669 | 5.72 | 6.47 | 5.46 | 2.53 | 4.61 | 2.44 | 4.21 | 1.55 | 0.759 | 2.2 | 2.69 | 0.585 | 3.85 | 0.911 | 4.17
13 | TGAATAAGGTTATAAGATCAGGGAACGTTGCAAA | 1.45 | 1.38 | 0.228 | 1.24 | -0.00633 | 2.31 | 0.925 | 1.57 | 1.06 | 1.53 | 0.667 | 1.08 | 1.27 | 0.778 | 0.811 | 0.858 | -0.117 | 1.6 | 0.729 | 1.67
14 | GCTAGCAGGCCATTTGGGTCACTTAATGACGGGC | 0.0717 | -0.185 | -0.464 | -0.142 | -0.905 | 1.16 | 0.67 | 0.681 | -0.515 | 0.00792 | 1.56 | 1.89 | -0.44 | -0.938 | -0.528 | 0.407 | -0.077 | 0.758 | -1.06 | 1.3
15 | CAGCTTAGGTCAGGGCCAGTATAGGAGGAACGTT | 2.21 | 1.3 | -0.0157 | 0.814 | -0.56 | 2.17 | 0.606 | 0.732 | -0.0225 | 0.447 | 1.28 | 0.782 | -0.279 | -1.2 | 1.34 | 0.726 | 0.0136 | 1.68 | 0.556 | 3.79
16 | AGAACGAGGGTACGCTGAGTTGATAGCAGAGTAG | -0.315 | -0.553 | -0.621 | -0.739 | -0.968 | -0.00229 | 0.661 | -0.197 | -0.127 | -0.289 | 1.48 | 0.725 | 0.215 | 0.0529 | -0.458 | 0.223 | 0.15 | -0.0408 | -0.807 | 0.364
17 | CCGACTGGGGCAGAAAGGTTACCAAACCATCCGG | 0.151 | 0.796 | -0.38 | 1.02 | -0.812 | 2.22 | 1.48 | 2.84 | 0.501 | 2.07 | 1.37 | 1.71 | -0.76 | -0.56 | 0.448 | 0.803 | -0.532 | 1.58 | -0.491 | 1.86
18 | ATATGTAGGTTATCGGGTCATTCTGTTTGCGCAT | 3.44 | 3.6 | 2.23 | 3.26 | 1.27 | 4.93 | 6.86 | 6.16 | 3.52 | 5.94 | 7.83 | 7.65 | 3.52 | 2.76 | 2.77 | 3.48 | 1.54 | 3.91 | 1.87 | 2.57

Source: the supplement of paper PMC6555819
